Laboratory results taken from PubChem BioAssay (Tox21).
Inconclusive results are not listed. Unmarked numbers belong to inactive results. Calls of active or inactive are those of the source. Calls come from the whole dose curve; as a rule, active = well fitted cell-killing curve with a large enough effect in the repeat runs; inconclusive = weak or mixed curves, or effect the other way; inactive = flat fitted curve, though single readings scatter.

Assay: cAMP Responsive Elements (CRE) small molecule agonists, cell-based qHTS assay: qHTS cell viability counter screen (AID 2060914); note: nearly all actives have a fitted effect of over 50% in size
Conditions: CRE-bla HEK293T viability, CellTiter-Glo luminescence, 5 h; series mostly up to 92.4 µM; activity change, negative = cytotoxicity: at the top concentration
Procedure, shortened: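 In the same wells as the reporter read, viability of CRE-bla HEK 293T cells was quantified by CellTiter-Glo luminescence after a 3 h compound exposure.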
% is set by controls: 0 for no effect and ±100 for the full control effect.

Compound | activity change, negative = cytotoxicity | Potency
CNCCO | 2.13% | –
CCCNCC(O)COc1ccccc1C(=O)CCc1ccccc1 (stereo not given) | -6.14% [at 42.5 µM] | –
NCCS(=O)(=O)O | – | inactive
CC(=O)OCCCc1ccccc1 | 3.65% | –
CCOc1ccc(NC(C)=O)cc1N | 1.34% | –
Cc1[nH]cnc1C[C@H]1CCc2c(C)c3ccccc3n2C1=O | -3.53% | –
O=C(NN1CCCC1)NS(=O)(=O)c1ccc(Cl)cc1 | 3.69% [at 42.5 µM] | –
CCCOC(=O)c1ccccc1 | – | inactive
Nc1c(N=Nc2ccc(-c3ccc(N=Nc4cc(S(=O)(=O)O)c5ccccc5c4N)cc3)cc2)cc(S(=O)(=O)O)c2ccccc12 | -7.54% | –
c1cc(N(CC2CO2)CC2CO2)ccc1Cc1ccc(N(CC2CO2)CC2CO2)cc1 (stereo not given) | 0.645% | –
Cc1ccc(=O)n(-c2ccccc2)c1 | 1.05% [at 42.5 µM] | –
ClC/C=C/CCl | – | inactive
C/C(=N\O)[C@@H](C)NCC(C)(C)CN[C@H](C)/C(C)=N/O | -1.23% [at 42.5 µM] | –
CC1=C(CC=O)C(C)(C)CCC1 | -2.88% | –
CCCCCCCCc1ccc(Nc2ccc(CCCCCCCC)cc2)cc1 | 1.72% [at 42.5 µM] | –
C1CCCNCC1 | – | inactive
Cc1cccc(Nc2cc(Cl)nc(SCC(=O)O)n2)c1C | – | inactive
CO[C@H]1O[C@H](CO)[C@@H](O)[C@H](O)[C@H]1O | -1.32% | –
Cc1[nH]cnc1CN1CCc2c(c3ccccc3n2C)C1=O | -12.1% [at 42.5 µM] | –
CC(=O)OC(C)c1ccccc1 (stereo not given) | 8.47% | –

Compound | activity change, negative = cytotoxicity | Potency
C=CCOc1cc(Cl)ccc1C(=O)NCCN(CC)CC | -2.17% [at 42.5 µM] | –
CC(O)C#CC(C)O (stereo not given) | 1.2% | –
CCOC(=O)c1ccc(OC(=O)CCCCCN=C(N)N)cc1 | -0.626% [at 42.5 µM] | –
NCCN | – | inactive
CC1=C(C(=O)O)N2C(=O)[C@@H](NC(=O)[C@H](N)c3ccc(O)cc3)[C@H]2SC1 | -23.7% [at 42.5 µM] | –
CCCCCCCCCCCCN | – | inactive
N#CC1(O)CCCCC1 | 1.18% | –
CC(C)NCCCC1(C(N)=O)c2ccccc2-c2ccccc21 | 11.1% [at 42.5 µM] | –
CN1C(=O)CC[C@H]1c1cccnc1 | – | inactive
CCCCCc1cccc(=O)o1 | -0.572% | –
O=C(Nc1ccc(Oc2ccc(Cl)cc2)c(Cl)c1)c1cc(I)cc(I)c1O | -8.99% [at 42.5 µM] | –
C=COC(=O)C(C)(CC)CCC(C)C (stereo not given) | -2.16% | –
COCC(=O)O[C@]1(CCN(C)CCCc2nc3ccccc3[nH]2)CCc2cc(F)ccc2[C@@H]1C(C)C | -2.48% [at 42.5 µM] | –
CC(O)COC(C)(C)C (stereo not given) | -10% | –
CC(C)(C)C(=O)CCc1ccc(Cl)cc1 | 1.71% | –
O=S(=O)(Cl)c1c(Cl)cccc1Cl | -3.43% | –
CN(C)CCCSc1ccccc1NC(=O)/C=C/c1ccccc1 | 7.07% [at 42.5 µM] | –
CCS(=O)(=O)CCn1c([N+](=O)[O-])cnc1C | 8.75% [at 42.5 µM] | –
CO[C@H]1C=CO[C@@]2(C)Oc3c(C)c(O)c4c(O)c(cc(O)c4c3C2=O)NC(=O)/C(C)=C\C=C/[C@H](C)[C@H](O)[C@@H](C)[C@@H](O)[C@@H](C)[C@H](OC(C)=O)[C@@H]1C | 4.94% | –
Cn1cnc2c(F)c(Nc3ccc(Br)cc3Cl)c(C(=O)NOCCO)cc21 | 1.68% [at 42.5 µM] | –
